# Measured values reported in the supplement of paper PMC3334620.
# In all, about 33,000 sequences were measured (“E-score (-0.5 to 0.5)”: median about -0.011, highest 2% from about 0.28 on). The sample holds the highest values, similar sequences and a random draw of the others, so the mix is not that of the screen.
# Biological target: T1, Gcr1 (UniProt P07261)
# T1 sequence: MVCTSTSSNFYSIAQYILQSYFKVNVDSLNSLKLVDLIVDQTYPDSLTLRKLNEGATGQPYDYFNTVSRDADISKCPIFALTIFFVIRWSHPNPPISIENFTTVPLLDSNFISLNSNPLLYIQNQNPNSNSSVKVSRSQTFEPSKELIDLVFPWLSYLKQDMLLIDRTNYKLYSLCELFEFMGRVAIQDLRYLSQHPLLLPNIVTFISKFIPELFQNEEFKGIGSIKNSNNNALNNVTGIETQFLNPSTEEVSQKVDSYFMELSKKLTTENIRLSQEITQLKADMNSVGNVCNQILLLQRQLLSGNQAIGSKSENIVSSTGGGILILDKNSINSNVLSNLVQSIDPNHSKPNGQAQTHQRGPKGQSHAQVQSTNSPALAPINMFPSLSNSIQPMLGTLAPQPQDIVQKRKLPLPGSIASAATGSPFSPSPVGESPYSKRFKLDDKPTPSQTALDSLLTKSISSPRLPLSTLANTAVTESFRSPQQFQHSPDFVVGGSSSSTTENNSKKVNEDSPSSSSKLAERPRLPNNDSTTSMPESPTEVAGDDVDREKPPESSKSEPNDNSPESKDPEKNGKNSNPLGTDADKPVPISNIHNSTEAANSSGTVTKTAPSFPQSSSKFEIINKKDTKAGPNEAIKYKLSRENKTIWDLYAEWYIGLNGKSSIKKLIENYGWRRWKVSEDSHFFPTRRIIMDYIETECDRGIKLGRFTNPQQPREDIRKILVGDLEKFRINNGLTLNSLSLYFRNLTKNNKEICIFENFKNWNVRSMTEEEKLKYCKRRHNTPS
# Test: PBM E-score (8-mer binding enrichment) (E-score (-0.5 to 0.5)); higher = stronger / more preferred TF binding
# Conditions: protein concentration: 100 nM; construct: GST-full length
# Summary of the method: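 Universal all-10-mer Agilent arrays, double-stranded by primer extension on fresh or once-stripped slides, were probed with about 100-200 nM GST-tagged yeast transcription factors made by PURExpress. Fluorescent anti-GST detected bound protein, and masliner normalised the scans. E-scores from the Universal PBM Analysis Suite were given to each ungapped eight-base word pooled with its reverse complement.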
row,Sequence,PBM E-score
1,AAGTTCCT,0.163
2,CACGGTAA,-0.233
3,GTCGGTTA,-0.058
4,GATTCCTA,0.439
5,CATGGAAG,-0.0984
6,ACCTGTAT,0.322
7,CGCTAGGC,-0.216
8,ACACGAAA,-0.131
9,GGATGCCC,0.464
10,GAGATTCA,-0.0394
11,CCGGATTC,0.313
12,TGTAGACA,-0.0678
13,ATTGGGGC,0.124
14,AGAGCTGG,-0.143
15,GCCACAAA,0.0996
16,TCCCTCAA,0.00435
17,GTGTTCCA,0.112
18,AGGCGCCC,0.384
19,GAGATTCC,0.363
20,AGTTCCAT,-0.107
21,GAGCACAC,-0.271
22,ATTCTCGG,0.123
23,CGCCTGAA,0.143
24,GTCCACTA,0.334
25,GGAATTCA,0.192

row,Sequence,PBM E-score
1,AAACCAGA,0.0613
2,ACAAGCAT,0.15
3,GCCGCCAA,0.125
4,GGGCGCAC,-0.138
5,CTGATGCC,-0.0173
6,GTCGCCTA,0.0571
7,AGATTCAG,0.117
8,AGATTGTA,-0.193
9,AGATGCCA,0.385
10,GAATCCCA,0.367
11,GATGGAAA,0.029
12,ACGACGCG,0.0493
13,CATACGCA,0.0448
14,AATTCCCA,-0.0967
15,CGTAGAAG,0.275
16,GGGGACCA,0.194
17,CTCTGTTC,-0.0161
18,GTAGTGTA,-0.0351
19,AGACGGAA,-0.0525
20,CCAGATCC,0.185
21,CTTCTATA,0.187
22,CGGGCGGC,0.0469
23,AGCGCCCC,0.153
24,CCGTTGAC,-0.121
25,GCTTCCCC,0.341

row,Sequence,PBM E-score
1,CAGGCCAG,-0.207
2,CCGTCCAC,0.016
3,GGATACCA,0.33
4,CCGGAAGG,0.0607
5,TACACAGA,-0.106
6,GTAATGGA,0.0927
7,AGGCTTGG,0.0323
8,AGGTAAAG,-0.112
9,ACAGATTC,0.176
10,ATTGCCGC,-0.0608
11,CAACGCCC,0.0625
12,CGGGCACC,0.376
13,GATATTGC,0.00295
14,AAGTAGCT,0.208
15,AAGCATCG,0.0291
16,AAAAGTGA,0.0915
17,AGTGGTAA,-0.099
18,AGATGCCG,0.273
19,GGCCCCCA,0.231
20,CGGTCCAC,-0.225
21,CTCCTGAA,0.085
22,ACTGGAAT,0.415
23,CTATTTAA,0.309
24,CAGAAGCG,0.223
25,ATTGCCGA,-0.127

row,Sequence,PBM E-score
1,CCCCTGAA,0.0139
2,CCCGTTAG,0.0113
3,CCAGATAA,0.0427
4,ACTTTAAA,0.0642
5,AACATCGC,-0.031
6,ACGAACCT,-0.0495
7,AACTAAAT,0.123
8,AGAAGCCA,0.362
9,ACGTTCTC,-0.172
10,CAGGAAGA,0.0842
11,ATGGCTTG,-0.236
12,GGAGCGGA,0.187
13,GGAAGGCA,0.0904
14,AATGGGAG,0.0925
15,ACTAAATC,0.0396
16,AGCGCCTA,0.164
17,AAACCTAA,0.0813
18,CGGAGCCG,0.0209
19,CCGGACGC,0.31
20,AGACGAAT,0.0336
21,TAACCATA,0.0179
22,CGAACACC,-0.135
23,GCCCGCCC,0.0747
24,CAGCGCCA,0.0174
25,CCACCGCG,-0.0592

row,Sequence,PBM E-score
1,GCCAAAAA,0.288
2,CAAGAATA,0.19
3,ACGGCACG,-0.0602
4,CCGCTTCC,0.346
5,TCCCGCAA,0.0539
6,AGAACCCA,0.234
7,CGAGCCCA,-0.119
8,AGCATCCG,0.372
9,AGCATCTG,0.115
10,CAAAATTG,0.0415
11,GATGAGAA,-0.138
12,AGGCTTCC,0.436
13,GGTCGAGA,-0.0372
14,GAGCAGCC,0.217
15,ATAGATTC,0.114
16,CGAGTGCC,-0.132
17,CAGATTCA,-0.0169
18,CGAAGCCG,0.285
19,ATAGCCAG,0.0137
20,ACTACCAC,0.101
21,AGGGATGC,0.098
22,ATTAGACA,0.0379
23,AACTTCGG,-0.0312
24,AGAGCTTC,0.267
25,AGAAGCTA,0.338

row,Sequence,PBM E-score
1,GATTAGGA,0.169
2,CAACTCAA,0.0769
3,GAGATGCC,0.158
4,AGGTTGCA,0.125
5,AGCTGCCC,0.217
6,CGTGCCCA,0.0649
7,GTATTTAA,0.117
8,GCTTCTCA,0.299
9,CCACAATC,0.156
10,AGTTTTAT,0.112
11,ATGTTCCA,0.15
12,AGAAAGGA,-0.143
13,ACGCTTCG,-0.0461
14,AACCAGAA,0.281
15,GAGGAACA,-0.193
16,CGATTCCG,-0.0838
17,AACTAGGC,0.122
18,GGGAACGA,-0.0791
19,ATTCCGAA,0.147
20,CCTGGTCG,-0.127
21,CTGGACGC,0.412
22,TATGCTAA,-0.0329
23,AATAAGAG,0.0844
24,AAACGCCG,0.0308
25,CTCCAGAA,0.0346

row,Sequence,PBM E-score
1,CTACTATA,0.282
2,CCTGGAAC,-0.0042
3,CGCTCGAC,-0.094
4,CAACATTG,-0.0426
5,AGAAGAAC,0.13
6,GAGAATCC,0.236
7,ATTCCACA,0.247
8,AACGTCCT,0.043
9,ACAGCCGC,-0.0946
10,CGAGACAG,-0.0925
11,GGGAGCCA,0.387
12,AAGTGAAC,-0.0708
13,GGTTCCTA,0.342
14,ATACGCAT,0.23
15,TTATGGAA,0.163
16,CGAATGGC,0.137
17,AGATGCTA,0.25
18,CCAGAAGC,0.357
19,AGGGTTCC,0.312
20,CCCGAGAC,0.0132
21,ATAGTAGG,0.051
22,CGCGTTAA,-0.167
